Experimental data taken from PubChem BioAssay AID449762 (Southern Research Specialized Biocontainment Screening …, 2010).
Out of some 330,000 compounds screened, about 1,900 (0.58%) were called active. Roughly 4% stayed inconclusive and do not appear here. Rule as the data show it: inconclusive = inhibition above about 70% without an active follow-up result; inactive = below that. These entries were drawn from the full list. Potency and affinity values are given separately.

Assay: M. tuberculosis growth inhibition, HTS (AID 449762);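 also: bacterial growth assessed after seven days of incubation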
Details: M. tuberculosis H37Rv growth inhibition, 7H9 media; at 25 µM; stronger effect = higher value

Row | Structure (SMILES) | inhibition
1 | CCN(c1ccccc1)S(=O)(=O)c1ccc(OC)c(N=N/C(C(=O)Nc2ccccc2)=C(/C)O)c1 | 10.8% (inactive)
2 | O=C(NCC(c1ccco1)N1CCOCC1)c1cccc([N+](=O)[O-])c1 (stereo unspecified) | 1.76% (inactive)
3 | CC[C@H](C)[C@@H](CN[C@H](CCCCNC)CNC)NCC1CCCC1 | 4.48% (inactive)
4 | CC(C)NCC(O)COC1CCC(C(C)(C)C)CC1 (stereo unspecified) | -7.84% (inactive)
5 | Cc1ccc(C2C3=C(CC(C)(C)CC3=O)OC3=C2C(=O)CC(C)(C)C3)cc1 | -4.24% (inactive)
6 | Cc1onc(-c2ccccc2)c1C(=O)OCC(=O)N1CCC(C)CC1 | -0.29% (inactive)
7 | CSc1nnc(C)c(/C=C/NOCc2ccc(Cl)cc2)n1 | -4.59% (inactive)
8 | CCc1ccc2c(c1)cc(CN(C(=S)Nc1ccc(Cl)cc1)C1CC1)c1nnnn12 | -13.5% (inactive)
9 | Cn1cnc2cc(NCc3cccs3)ccc21 | 2.02% (inactive)
10 | Cc1ccccc1-n1cnc2cc(NCc3cccs3)ccc21 | 59.7% (inactive)
11 | CCn1c(SC(C)C(=O)N2CCOCC2)nc2sc(C)c(C)c2c1=O (stereo unspecified) | -0.24% (inactive)
12 | CCC(C)[C@H](NC(=O)C1CC(=O)N(c2ccc3c(c2)OCCO3)C1)C(=O)NC1CCCC1 (stereo partly specified) | -2.76% (inactive)
13 | CN(CCC#N)C(=O)COC(=O)c1ccc2c(c1)C(=O)N(C1CCCCC1)C2=O | 11.1% (inactive)
14 | COC(=O)c1ccc2c(c1)C(=O)N(C1CCCCC1)C2=O | 48.9% (inactive)
15 | O=C(O)COc1ccc(NC(=O)c2ccc3c(c2)C(=O)N(C2CCCCC2)C3=O)cc1 | -5.81% (inactive)
16 | CCC(=O)Nc1ccc2c(c1)C(=O)N(C1CCCCC1)C2=O | 12.2% (inactive)
17 | Clc1cccc(C2CCN(Cc3nc(CC4CC4)no3)C2)c1 (stereo unspecified) | 16.3% (inactive)
18 | COc1ccc(NCc2nnc(SCc3ccc(Cl)cc3)n2-c2ccccc2)cc1 | -5.4% (inactive)
19 | CCOC(=O)CSc1nnc(CNc2cccc(Cl)c2)n1-c1ccccc1 | -7.68% (inactive)
20 | Cc1ccccc1S(=O)(=O)Cc1ccc(C(=O)NCCCOC(C)C)o1 | 2.68% (inactive)
21 | CN(CC(=O)Nc1ccccc1Cl)C(=O)COC(=O)c1ccc(=O)n(Cc2ccccc2)n1 | 0.91% (inactive)
22 | Cc1sc2nc(CN(C(=O)NC3CCCCC3)C3CCCCC3)[nH]c(=O)c2c1C | 26.1% (inactive)
23 | CC(=O)N(Cc1nc2sc(C)c(C)c2c(=O)[nH]1)C1CCCC1 | -3.15% (inactive)

Row | Structure (SMILES) | inhibition
24 | O=C(Cc1ccc(F)cc1)N(c1ccccc1)C1C=CS(=O)(=O)C1 (stereo unspecified) | -6.47% (inactive)
25 | CCn1cc(C2C(C(=O)Nc3cc(C)ccn3)=C(C)NC3=C2C(=O)CC(C)(C)C3)c(C)n1 (stereo unspecified) | 1.96% (inactive)
26 | CCCCCCn1c(=O)c(C(=O)Nc2ncccc2O)c(O)c2ccccc21 | 13.4% (inactive)
27 | CCCn1c(=O)c(C(=O)Nc2ncccc2C)c(O)c2ccccc21 | 18.3% (inactive)
28 | CCN(N=Nc1cccc([N+](=O)[O-])c1)c1cccc([N+](=O)[O-])c1 | 4.11% (inactive)
29 | CC1(C)CC(=O)C(N=Nc2cccc([N+](=O)[O-])c2)=C(O)C1 | 0.73% (inactive)
30 | COc1ccc(CCN2C(=O)CSC2c2ccc(F)cc2)cc1 (stereo unspecified) | -7.99% (inactive)
31 | Cc1ccc(S(=O)(=O)N(C)c2ccc(C(=O)Nc3ccccn3)cc2)cc1 | 27.5% (inactive)
32 | COc1ccc(-c2sc3ccc(N4CCOCC4)cc3c2-c2ccc(OC)c(F)c2)cc1 | -0.65% (inactive)
33 | Cc1nc(SCc2nc3ccccc3[nH]2)c2oc3cc(Br)ccc3c2n1 | 0.43% (inactive)
34 | N=c1sccn1CC(=O)Nc1ccc(Cl)cc1[N+](=O)[O-] | -3.88% (inactive)
35 | Cc1cc(NC(=O)Cn2ccsc2=N)c([N+](=O)[O-])cc1C | -4.45% (inactive)
36 | CC(Oc1ccccc1)C(=O)N1CCC2(CC1)Oc1ccc(Cl)cc1C(=O)C21CC(c2ccccc2)=NO1 (stereo unspecified) | 23.6% (inactive)
37 | CC(C)C(=O)N1CCC2(CC1)Oc1ccc(Cl)cc1C(=O)C21CC(c2cccnc2)=NO1 (stereo unspecified) | 1.87% (inactive)
38 | CN1/C(=C\C(=O)c2ccco2)C(C)(C)c2ccccc21 | 1.21% (inactive)
39 | CN1/C(=C\C(=O)c2cccnc2)C(C)(C)c2ccccc21 | 14.2% (inactive)
40 | CCC(C)[C@H](NC(=O)Nc1ccc(S(N)(=O)=O)cc1)C(=O)OC (stereo partly specified) | 1.32% (inactive)
41 | O=C(CCl)Nc1ccc(S(=O)(=O)NC2=NCCCCC2)cc1 | 47.6% (inactive)
42 | COC(=O)c1cc(/C=C/c2ccccc2)[nH]n1 | 37.7% (inactive)
43 | Cc1cc(NC(=O)/C=C/c2ccccc2)no1 | 11.4% (inactive)
44 | O=C(c1ccc(C(F)(F)F)cc1)N1CCC(=O)N(C(COCc2ccc(Cl)cc2)Cc2ccccc2)CC1 (stereo unspecified) | -0.74% (inactive)
45 | CCSc1nc2ccccc2n1CC(N)=O | -10.4% (inactive)
46 | CC(C)(C(=O)O)c1ccc([C@H](O)CCCN2CCC(C(O)(c3ccccc3)c3ccccc3)CC2)cc1 | 6.89% (inactive)
